From PubChem BioAssay AID624330 (Southern Research Specialized Biocontainment Screening …, 2012)
Hit rate of the full screen: of about 340,000 compounds, about 2,100 (0.62%) were called active. Not all results are given here. Entries with a potency or affinity are not part of this list. Values without a mark were called inactive.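 Rule for the calls: active = first-screen hits whose inhibition reached a set limit at any dose in the follow-up dose series; inconclusive = inhibition above the set first-screen limit but never retested; inactive = the rest.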

biological target: Rac GTPase-activating protein 1 (Homo sapiens) (UniProt Q9H0H5); test: MgcRacGAP GTPase-activating activity inhibitors, confirmation, biochemical, ADP Hunter fluorescence, primary and confirmatory (AID 624330); conditions: MgcRacGAP-stimulated Rac1 GTP hydrolysis, at 30 µM, stronger effect = higher value, GST-tagged Rac1 F28L mutant substrate;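 note: fluorescence reports GDP produced by GAP-driven GTP hydrolysis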
Sequence (Q9H0H5 whole entry, looked up): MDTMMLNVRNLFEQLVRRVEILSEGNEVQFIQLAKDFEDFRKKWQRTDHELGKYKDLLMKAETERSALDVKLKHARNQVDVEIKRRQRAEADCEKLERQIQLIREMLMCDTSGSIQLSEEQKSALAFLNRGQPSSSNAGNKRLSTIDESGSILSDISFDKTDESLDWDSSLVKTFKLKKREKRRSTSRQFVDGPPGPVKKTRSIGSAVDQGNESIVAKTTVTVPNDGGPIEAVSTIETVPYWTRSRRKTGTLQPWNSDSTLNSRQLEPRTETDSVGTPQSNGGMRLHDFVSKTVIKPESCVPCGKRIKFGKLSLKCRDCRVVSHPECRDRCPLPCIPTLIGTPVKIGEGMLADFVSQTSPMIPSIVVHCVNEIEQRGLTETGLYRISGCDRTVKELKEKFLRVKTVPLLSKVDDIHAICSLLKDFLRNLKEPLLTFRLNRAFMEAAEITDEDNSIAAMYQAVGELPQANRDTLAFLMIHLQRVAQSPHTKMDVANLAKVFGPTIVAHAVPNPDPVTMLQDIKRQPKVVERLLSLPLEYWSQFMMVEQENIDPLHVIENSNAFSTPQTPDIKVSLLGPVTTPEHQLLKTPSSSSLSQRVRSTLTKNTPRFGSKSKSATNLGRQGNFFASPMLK

Compound	inhibition [%]
Cc1ccc2c(c1)nnn2C1CCN(CC(=O)NNC(=O)c2ccco2)CC1	0.28
CCOc1cccc(CNc2ccc(O)cc2)c1OCc1ccc(Cl)cc1	19.5
CCOc1cccc(CNc2ccc(O)cc2)c1OCc1ccccc1Cl	29.3
CCCCCCN1C[C@@H](O)[C@H](n2cc(-c3ccc(F)cc3)nn2)C[C@@H]1c1ccc(C)cc1	6.07
CNCc1c(OCc2ccccc2F)ccc2ccccc12	-6.3
O=C1NC(=O)/C(=C/c2ccco2)N1	11
O=C1/C(=C\c2ccco2)SC(=S)N1c1ccccc1	23.6
O=C1/C(=C/c2ccco2)CCc2ccccc21	8.52
O=C1/C(=C\c2ccco2)CCC/C1=C\c1ccco1	38.4
O=C1CNC(=O)/C(=C/c2ccco2)N1	14.3
O=C1C(=Cc2cccs2)C(=O)c2ccccc21	4.2
O=C1/C(=C\c2ccco2)NC(=S)N1c1ccccc1	21.9
O=C1CNC(=O)/C(=C/c2cccs2)N1	0.05
O=C(NCc1cccc(Cl)c1)c1ccc(CS(=O)Cc2ccccc2Cl)o1 (centres undefined)	-7.5
C[C@@H]1CCCCO[C@H](CN(C)C(=O)Nc2ccc3c(c2)OCO3)[C@H](C)CN([C@@H](C)CO)C(=O)c2cc(NS(=O)(=O)c3ccc(Cl)cc3)ccc2O1	10.2
O=C(CN1CCOc2ccccc21)NCc1ccccc1	-7.36
O=C(N/N=C\c1ccccn1)C1COc2cc3ccccc3cc2O1 (centres undefined)	15.9
CN1/C(=C/C2CC(=O)NC2=O)C(C)(C)c2ccccc21 (centres undefined)	6.09
O=c1oc2c(CN3CCCCC3)c(O)ccc2c2c1CCCC2	-1.27
COc1ccc(-c2noc(CCC(=O)NCCCN3CCC(C)CC3)n2)cc1	8.68
O=C(COc1ccc(S(=O)(=O)N2CCCC2)cc1)N1CCN(c2ccccc2F)CC1	3.38
CCN(Cc1ccncc1)C(=O)c1ccc2c(c1)S(=O)(=O)c1ccccc1C2=O	-39.1
CCCC1=NN2C(=N)/C(=C\c3ccc(SCc4ccco4)o3)C(=O)N=C2S1	60.1

Compound	inhibition [%]
CC1=CN2C(=N)/C(=C/c3ccco3)C(=O)N=C2S1	5.23
CCS(=O)(=O)C1=NN2C(=N)/C(=C\c3ccc(OC(=O)c4ccco4)c(OC)c3)C(=O)N=C2S1	30.5
CCOc1cc(/C=C2\C(=N)N3N=C(S(=O)(=O)CC)SC3=NC2=O)ccc1OC(=O)c1ccco1	26.5
CCC1=NN2C(=N)/C(=C\c3ccc(SCc4ccco4)o3)C(=O)N=C2S1	45.8
COc1cc(/C=C2/C(=N)N3C=CSC3=NC2=O)ccc1OCCCOc1cc(C)ccc1C	4.39
C=CCOc1ccc(/C=C2\C(=N)N3N=C(S(=O)(=O)CC)SC3=NC2=O)cc1OC	-6.72
CCOc1cc(/C=C2\C(=N)N3N=C(S(C)(=O)=O)SC3=NC2=O)ccc1OCCOc1cccc(OC)c1	12.1
CCC(=O)Nc1cc(-c2nn(C)c(=O)c3ccccc23)ccc1N1CCOCC1	1.97
Cc1csc(SC(C)C(=O)NCc2ccc3c(c2)OCO3)n1 (centres undefined)	6
Cc1ncc(C[n+]2csc(CCOC(=O)C34CC5CC(CC(C5)C3)C4)c2C)c(N)n1	1.84
CCOc1ccccc1OCC(=O)Nc1cc(S(=O)(=O)N2CCCCC2)ccc1OC	10.7
Cn1c(Cc2ccccc2)nnc1SCc1nc2ccccc2c(=O)[nH]1	0.95
COCC(=O)N1CCC(Oc2ccc(C(=O)N(C)Cc3nccs3)cc2)CC1	3.05
CSc1ccccc1NC(=O)c1cccc(S(=O)(=O)N2CCN(C)CC2)c1	2.55
C[C@H]1CCCCO[C@@H](CN(C)S(=O)(=O)c2ccc(F)cc2)[C@@H](C)CN([C@@H](C)CO)C(=O)c2cc(NC(=O)Nc3ccc4c(c3)OCO4)ccc2O1	9.48
CCN(CC)CCCNC(=S)N1CCn2c(nc3ccccc32)C1	6.61
O=C(NCC1CCCO1)c1cc([N+](=O)[O-])ccc1Cl (centres undefined)	2.41
O=C(CC1CCCC1)NNC(=O)c1ccc(Br)cc1	10.1
CC1=NN(c2ccc(Cl)c(C(=O)O)c2)C(=O)/C1=C\c1ccc(-c2ccc(C(=O)O)cc2)o1	20.6
CC1=NOC(=O)/C1=C/c1ccc(-c2ccc(Cl)cc2)o1	13
CC1=NN(c2ccc(Br)cc2)C(=O)/C1=C/c1ccc(-c2ccccc2C(=O)O)o1	7.93
CC1=NOC(=O)/C1=C\c1ccc(-c2cccc(Cl)c2)o1	12.5
CC(=O)NCC1CCCN(Cc2cn(-c3ccccc3)nc2-c2ccc3c(c2)OCO3)C1 (centres undefined)	-2.78

Compound	inhibition [%]
COc1ccc(/C=N/NC(=O)CNC(=O)c2cccs2)cc1	2.55
O=C(CNC(=O)c1ccco1)N/N=C/c1ccc(O)c([N+](=O)[O-])c1	1.55
COc1cccc(/C=N/NC(=O)CNC(=O)c2ccco2)c1O	13.1
COc1cc(/C=N/NC(=O)c2cccs2)ccc1O	9.66
O=S(=O)(c1cccc(S(=O)(=O)N2CCCC2)c1)N1CCCCC1	-4.65
O=C(COC(=O)/C=C/c1cccc(C(F)(F)F)c1)NC(c1ccccc1)c1ccccc1	-0.08
Cc1oc2ccccc2c1-c1cn2c(n1)SCC2	18.1
COC(=O)c1[nH]c(C)c(/C(O)=C2\C(=O)C(=O)N(CCN(C)C)C2c2ccccc2OC)c1C (centres undefined)	-0.13
CC(C)(C)OC(=O)NCC(=O)NCC(=O)OCc1ccccc1	4.89
CC1(c2cccc(Br)c2)NC(=O)N(CC(=O)Nc2ccc3c(c2)OCO3)C1=O (centres undefined)	8.04
NS(=O)(=O)c1ccc(CCNCc2cc(Br)ccc2OCc2ccccc2F)cc1	1.51
COCC1CCCCN1Cc1cn[nH]c1-c1ccc(OC)cc1OC (centres undefined)	-6.12
CC(NC(=O)COC(=O)c1cc(=O)c2ccccc2o1)c1ccccc1 (centres undefined)	2.31
COc1ccccc1/C=C/CN1CCC(Oc2ccc(C(=O)N3CCCC3)cc2)CC1	7.28
COc1ccc(/C=C/CN2CCC(Oc3ccc(C(=O)N4CCCCC4)cc3)CC2)cc1	7.82
OCC1(CC2CCCCO2)CCN(C/C=C/c2ccccc2)CC1 (centres undefined)	1.66
COc1cccc(CN2CCC(CO)(CC3CCCCO3)CC2)c1 (centres undefined)	10.7
O=C(NCC1CCCO1)c1ccccc1-c1nc(-c2ccc(Cl)cc2)no1 (centres undefined)	10.3
CC(C)(C)NC(=O)NC(=O)CSc1nnc(-c2ccccc2F)n1N	11.7
CC1(C)CC(O)C(C(O)c2cccc([N+](=O)[O-])c2)C(C)(C)N1 (centres undefined)	-4.29
COC(=O)C1=C(C)N(CCc2ccc(OC)c(OC)c2)C(=O)/C1=C\c1ccc(O)cc1	27.5
COC(=O)C1=C(C)N(Cc2ccco2)C(=O)/C1=C\c1ccc([N+](=O)[O-])cc1	40.1
COC(=O)C1=C(C)N(Cc2ccc(C)cc2)C(=O)/C1=C\c1ccc(O)c(OC)c1	-0.65

Compound	inhibition [%]
CCOc1cc(/C=C2\C(=O)N(Cc3ccc(C)cc3)C(C)=C2C(=O)OC)ccc1O	13.1
Cc1cccc(C(C)C)c1NC(=O)COC(=O)c1cc2ccccc2oc1=O	4.05
CCOC(=O)C1CCN(C(=O)Cn2nc(C)n3nc(-c4ccc(OC)cc4)cc3c2=O)CC1	4.91
CCOC(=O)C(O)(CC(=O)c1ccc(Cl)cc1)C(=O)OCC	3.02
OCCn1c(-c2ccccc2)csc1=Nc1ccccc1	7.22
CCn1c(-c2ccccc2)csc1=Nc1ccc(S(=O)(=O)O)cc1	9.33
CCOC(=O)CC1CCCCN1C(=O)CCCn1nnnc1CN1CCOCC1 (centres undefined)	7.71
CCOC(=O)N1CCN(C(=O)COc2ccc([N+](=O)[O-])cc2)CC1	-2.93
Cc1cccc(OCC(=O)N2CCN(C(=O)Cc3ccccc3)CC2)c1	8.65
O=C(COc1ccc2ccccc2c1)N1CCCC1	7.41
Cc1cccc(OCC(=O)N2CCN(C(=O)COc3ccc(Cl)cc3)CC2)c1	9.73
Cc1ccc(OCC(=O)N2CCN(C(=O)c3ccc([N+](=O)[O-])cc3)CC2)cc1	4.34
O=C(COc1ccc2ccccc2c1)N1CCN(C(=O)c2cccnc2)CC1	8.31
CCn1ccnc1CN(C)C(=O)C1CCC(=O)N(Cc2cccc(C(F)(F)F)c2)C1 (centres undefined)	4.11
COc1cc(NC(=O)COC(=O)CNS(=O)(=O)c2ccc(F)c(F)c2F)cc(OC)c1	9.27
COc1ccc(-n2nc(C(=O)NCC(=O)NCCN(C)C)c3ccccc3c2=O)c(OC)c1	8.96
Cc1nn(C)cc1CNC(=O)/C=C/c1cnn(C)c1	-2.3
O=[N+]([O-])c1ccc(N2CCCCC2)nc1N1CCCCC1	2.43
O=C(COC(=O)C1CCN(c2ccc(C(F)(F)F)cn2)CC1)NCc1ccccc1	2.35
CC12CCC(=O)N1C(C(=O)OCC(=O)Nc1ccc(S(N)(=O)=O)cc1)CS2 (centres undefined)	0.82
